Where “and” joins values, the source holds several entries; their conditions need not be identical. Identical values can stand only once. Screen size: about 310,000 compounds; about 11,000 (3.5%) were called active. Inconclusive results (about 4%) are left out. The rule behind the calls is not given here. The sample as a whole holds a higher share of actives than the screen did.

The results in this text go back to ChEMBL document CHEMBL1201862, “PubChem BioAssay data set” (2004).

The target in the experiment is T1, 4'-phosphopantetheinyl transferase ffp (Bacillus subtilis) (UniProt Q9F4F7).
T1 sequence (whole entry): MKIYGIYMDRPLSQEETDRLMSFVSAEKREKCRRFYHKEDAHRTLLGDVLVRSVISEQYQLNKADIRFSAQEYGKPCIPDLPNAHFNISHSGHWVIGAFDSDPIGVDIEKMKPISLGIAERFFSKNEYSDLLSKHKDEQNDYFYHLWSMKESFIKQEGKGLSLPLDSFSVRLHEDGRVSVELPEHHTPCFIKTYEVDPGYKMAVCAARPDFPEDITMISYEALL
Kind of experiment: qHTS Assay for Inhibitors of Bacillus subtilis Sfp phosphopantetheinyl transferase (PPTase). In kind it is functional. For orientation: In qHTS, concentration-response curves come from the screen itself.
With `N[C@@H](CCC(=O)O)C(=O)O`, the Potency is 50.1 µM (active). As for `N[C@H](CCC(=O)O)C(=O)O`, the Potency is 44.7 µM (active) and 56.2 µM (active).
